Results filed as inconclusive are left out. The source made the active and inactive calls. Calls come from the whole dose curve; as a rule, active = well fitted curve in the direction sought with a large enough effect in the repeat runs; inconclusive = weak or mixed curves; inactive = no such curve, though single readings can be large; an effect the other way counts as inactive or inconclusive.
Legend:
[1] = qHTS RealTime-Glo MT Cell Viability Assay in HepG2 cells - 24 hour (AID 1224867); note: nearly all actives have a fitted effect of over 50% in size
Method in brief: (§1)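 Real-time, nonlytic viability: 600 HepG2 cells/well mixed with NanoLuc enzyme plus prosubstrate; 5 h settle, compound (DMSO) added by pintool; luminescence monitored over 40 h at 37 C.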

[2] = qHTS RealTime-Glo MT Cell Viability Assay in HEK293 cells - 32 hour (AID 1224868); note: top concentration of the series differs between compounds; nearly all actives have a fitted effect of over 50% in size
Method in brief: (§2)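 Cells + reagent dispensed (600 cells/well, HEK293) → 5 h at 37 C/5% CO2 → 23 nL compound in DMSO pinned → 40 h at 37 C → luminescence read at 0, 8, 16, 24, 32, 40 h.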

[3] = A CellTox Green Cytotoxicity Assay to monitor cytotoxicity in HEK293 cells - 0 hour (AID 1224869); note: nearly all actives have a fitted effect of over 50% in size
Method in brief: (§3)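 Read-out: fluorescence of a cell-impermeant cyanine dye staining DNA of dead cells, proportional to cytotoxicity. HEK293, 600 cells/well with reagent, compound (23 nL DMSO) added after 5 h; reads at 0, 8, 16, 24, 32, 40 h.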

[4] = qHTS RealTime-Glo MT Cell Viability Assay in HepG2 cells - 40 hour (AID 1224870); note: nearly all actives have a fitted effect of over 50% in size
Method in brief: (§4)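 Real-time viability: cells seeded at 600 per well together with NanoLuc and cell-permeant prosubstrate, compounds added after 5 h incubation. Luminescence tracked at 0, 8, 16, 24, 32 and 40 h of exposure.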

[5] = A CellTox Green Cytotoxicity Assay to monitor cytotoxicity in HEK293 cells - 40 hour (AID 1224871); note: nearly all actives have a fitted effect of over 45% in size
Method in brief: as §3

[6] = qHTS RealTime-Glo MT Cell Viability Assay in HEK293 cells - 16 hour (AID 1224872)
Method in brief: as §2

[7] = qHTS RealTime-Glo MT Cell Viability Assay in HepG2 cells - 8 hour (AID 1224873); note: nearly all actives have a fitted effect of over 55% in size
Method in brief: as §4

[8] = qHTS RealTime-Glo MT Cell Viability Assay in HEK293 cells - 40 hour (AID 1224874); conditions: RealTime-Glo luminescence; max response: stronger effect = lower value; note: nearly all actives have a fitted effect of over 50% in size
Method in brief: (§5)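 Luminescence readout at each listed time point; HEK293, 600 cells/well, RealTime-Glo MT reagent added with cells; compounds pinned (23 nL in DMSO) after 5 h at 37 C; continuous culture at 37 C.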

[9] = A CellTox Green Cytotoxicity Assay to monitor cytotoxicity in HEK293 cells - 24 hour (AID 1224875); note: series mostly up to about 77 µM; nearly all actives have a fitted effect of over 45% in size
Method in brief: as §3

[10] = A CellTox Green Cytotoxicity Assay to monitor cytotoxicity in HepG2 cells - 16 hour (AID 1224876); note: nearly all actives have a fitted effect of over 45% in size
Method in brief: (§6)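 HepG2, 600 cells/well premixed w/ CellTox Green; 5 h settle, 37 C/5% CO2; pintool cpd add (DMSO); 37 C, 40 h; fluorescence read at 0, 8, 16, 24, 32, 40 h.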

[11] = qHTS RealTime-Glo MT Cell Viability Assay in HepG2 cells - 32 hour (AID 1224877); note: nearly all actives have a fitted effect of over 55% in size
Method in brief: as §1

[12] = A CellTox Green Cytotoxicity Assay to monitor cytotoxicity in HepG2 cells - 24 hour (AID 1224878); note: nearly all actives have a fitted effect of over 45% in size
Method in brief: as §6

[13] = A CellTox Green Cytotoxicity Assay to monitor cytotoxicity in HepG2 cells - 40 hour (AID 1224879); note: nearly all actives have a fitted effect of over 40% in size
Method in brief: as §6

[14] = qHTS RealTime-Glo MT Cell Viability Assay in HEK293 cells - 0 hour (AID 1224880)
Method in brief: as §5

[15] = A CellTox Green Cytotoxicity Assay to monitor cytotoxicity in HEK293 cells - 32 hour (AID 1224881); note: nearly all actives have a fitted effect of over 40% in size
Method in brief: as §3

[16] = A CellTox Green Cytotoxicity Assay to monitor cytotoxicity in HepG2 cells - 0 hour (AID 1224882); note: nearly all actives have a fitted effect of over 35% in size
Method in brief: as §6

[17] = A CellTox Green Cytotoxicity Assay to monitor cytotoxicity in HepG2 cells - 32 hour (AID 1224883); note: nearly all actives have a fitted effect of over 50% in size
Method in brief: as §6

[18] = A CellTox Green Cytotoxicity Assay to monitor cytotoxicity in HEK293 cells - 8 hour (AID 1224884); note: nearly all actives have a fitted effect of over 35% in size
Method in brief: as §3

[19] = qHTS RealTime-Glo MT Cell Viability Assay in HepG2 cells - 16 hour (AID 1224885); note: nearly all actives have a fitted effect of over 50% in size
Method in brief: as §1
% is set by controls: 0 for no effect and ±100 for the full control effect.

CC(=O)c1cc(C)oc1C
inactive: outcome [1] | Potency [2] | Potency [3] | outcome [4] | Potency [5] | Potency [6] | outcome [7] | max response [8] -0.494% | Potency [9] | Potency [10] | outcome [11] | Potency [12] | Potency [13] | Potency [14] | Potency [15] | Potency [16] | Potency [17] | Potency [18] | outcome [19]

CCc1occc(=O)c1O
inactive: outcome [1] | Potency [2] | Potency [3] | outcome [4] | Potency [5] | Potency [6] | outcome [7] | max response [8] 3.56% | Potency [9] | Potency [10] | outcome [11] | Potency [12] | Potency [13] | Potency [14] | Potency [15] | Potency [16] | Potency [17] | Potency [18] | outcome [19]

C#CCN[C@@H]1CCc2ccccc21
inactive: outcome [1] | Potency [2] | Potency [3] | outcome [4] | Potency [5] | Potency [6] | outcome [7] | max response [8] -4.89% | Potency [9] | Potency [10] | outcome [11] | Potency [12] | Potency [13] | Potency [14] | Potency [15] | Potency [16] | Potency [17] | Potency [18] | outcome [19]

CC(CO)(CO)CO
inactive: outcome [1] | Potency [2] | Potency [3] | outcome [4] | Potency [5] | Potency [6] | outcome [7] | max response [8] 2.55% | Potency [10] | outcome [11] | Potency [12] | Potency [13] | Potency [14] | Potency [15] | Potency [16] | Potency [17] | Potency [18] | outcome [19]

CO[C@@]1(NC(=O)Cc2cccs2)C(=O)N2C(C(=O)O)=C(COC(N)=O)CS[C@@H]21
inactive: outcome [1] | Potency [2] | Potency [3] | outcome [4] | Potency [5] | Potency [6] | outcome [7] | max response [8] 0.152% | outcome [11] | Potency [12] | Potency [13] | Potency [14] | Potency [15] | Potency [16] | Potency [17] | Potency [18] | outcome [19]

C=CCCCCCCCC
inactive: outcome [1] | Potency [2] | Potency [3] | outcome [4] | Potency [5] | Potency [6] | max response [8] 1.11% | Potency [9] | Potency [10] | outcome [11] | Potency [12] | Potency [13] | Potency [15] | Potency [16] | Potency [17] | Potency [18] | outcome [19]

O=S(=O)(O)c1ccc2c(N=Nc3ccc(S(=O)(=O)O)c4ccccc34)c(O)c(S(=O)(=O)O)cc2c1
inactive: activity change, negative = cytotoxicity [1] -1.89% [at 6.97 µM] | activity change, negative = cytotoxic [2] 7.73% [at 6.97 µM] | cytotoxicity [3] 3.08% [at 6.97 µM] | activity change, negative = cytotoxic [4] -7.38% [at 6.97 µM] | cytotoxicity increase [5] 7.83% [at 6.97 µM] | activity change, negative = cytotoxicity [6] 5.03% [at 6.97 µM] | viability change, negative = cytotoxic [7] 0.329% [at 6.97 µM] | max response [8] 4.14% | cytotoxicity increase [10] -11.6% [at 6.97 µM] | activity change, negative = cytotoxic [11] -3.7% [at 6.97 µM] | cytotoxicity [12] -12.7% [at 6.97 µM] | cytotoxicity increase [13] -16.2% [at 6.97 µM] | activity change, negative = cytotoxicity [14] 7.55% [at 6.97 µM] | cytotoxicity increase [15] 8.52% [at 6.97 µM] | cytotoxicity increase [17] -12.7% [at 6.97 µM] | cytotoxicity increase [18] 7.19% [at 6.97 µM] | activity change, negative = cytotoxic [19] 0.447% [at 6.97 µM]

COP(=O)(O)OP(=O)(O)OC
inactive: outcome [1] | Potency [2] | Potency [3] | outcome [4] | Potency [5] | Potency [6] | outcome [7] | max response [8] 5.3% | Potency [10] | outcome [11] | Potency [12] | Potency [13] | Potency [14] | Potency [15] | Potency [16] | Potency [17] | Potency [18] | outcome [19]

Cn1c(=O)c2[nH]c(Br)nc2n(C)c1=O
inactive: outcome [1] | Potency [2] | Potency [3] | outcome [4] | Potency [5] | Potency [6] | outcome [7] | max response [8] 4.15% | outcome [11] | Potency [12] | Potency [13] | Potency [14] | Potency [15] | Potency [16] | Potency [17] | Potency [18] | outcome [19]

C/C=C(\C)C(C)=O
inactive: outcome [1] | Potency [2] | Potency [3] | outcome [4] | Potency [5] | Potency [6] | max response [8] 0.603% | Potency [9] | Potency [10] | outcome [11] | Potency [12] | Potency [13] | Potency [15] | Potency [16] | Potency [17] | Potency [18] | outcome [19]

C/C(CC(C)C)=N\O
inactive: outcome [1] | Potency [2] | Potency [3] | outcome [4] | Potency [5] | Potency [6] | max response [8] -0.628% | Potency [9] | Potency [10] | outcome [11] | Potency [12] | Potency [13] | Potency [14] | Potency [15] | Potency [16] | Potency [17] | Potency [18] | outcome [19]

CC(O)COC(C)(C)C (stereo unspecified)
inactive: outcome [1] | Potency [2] | Potency [3] | outcome [4] | Potency [5] | Potency [6] | outcome [7] | max response [8] 7.99% | Potency [10] | outcome [11] | Potency [12] | Potency [13] | Potency [14] | Potency [15] | Potency [16] | Potency [17] | Potency [18] | outcome [19]

CC1(C)Cc2cccc(N)c2O1
inactive: outcome [1] | Potency [2] | Potency [3] | outcome [4] | Potency [5] | Potency [6] | outcome [7] | max response [8] 1.5% | Potency [10] | outcome [11] | Potency [12] | Potency [13] | Potency [14] | Potency [15] | Potency [16] | Potency [17] | Potency [18] | outcome [19]

CCCCC1CCC(O)CC1 (stereo unspecified)
inactive: outcome [1] | Potency [2] | Potency [3] | outcome [4] | Potency [5] | Potency [6] | max response [8] -3.78% | Potency [9] | Potency [10] | outcome [11] | Potency [12] | Potency [13] | Potency [14] | Potency [15] | Potency [17] | Potency [18] | outcome [19]

CCOC(CN1CCN(CC(C)C(=O)c2ccccc2)CC1)c1ccccc1 (stereo unspecified)
inactive: activity change, negative = cytotoxicity [1] -0.414% [at 15.8 µM] | activity change, negative = cytotoxic [2] -29.5% [at 15.8 µM] | cytotoxicity [3] -3.29% [at 15.8 µM] | activity change, negative = cytotoxic [4] 0.0501% [at 15.8 µM] | cytotoxicity increase [5] -2.53% [at 15.8 µM] | max response [8] -27.6% | activity change [9] -4.62% [at 15.8 µM, stronger effect = higher value] | cytotoxicity increase [10] -21.5% [at 15.8 µM] | activity change, negative = cytotoxic [11] 0.188% [at 15.8 µM] | cytotoxicity [12] -18.2% [at 15.8 µM] | cytotoxicity increase [13] -19.9% [at 15.8 µM] | activity change, negative = cytotoxicity [14] 0.0674% [at 15.8 µM] | cytotoxicity increase [15] -3.67% [at 15.8 µM] | cytotoxicity [16] -4.84% [at 15.8 µM] | cytotoxicity increase [17] -18.4% [at 15.8 µM] | cytotoxicity increase [18] -4.22% [at 15.8 µM] | activity change, negative = cytotoxic [19] 0.651% [at 15.8 µM]

From PubChem BioAssay (Tox21)
